HT1080 IDH1KD tx = toxicity to HT-1080 IDH1 knockdown cells (counter line); HT-1080 IDH1 knockdown viability, ATP luminescence, 48 h; Potency, µM (series often up to 46.1 µM), without a hit: at the top dose activity, negative = toxicity, hits mostly cytotoxic; 360,000 compounds, 2% hits;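 also: 0% = DMSO wells and -100% = cell-free medium wells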
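Luminescent ATP read-out (CellTiter-Glo, 10 min at room temperature) after 48 h compound exposure at 37 °C gave viability of IDH1-knockdown HT-1080 cells. Activity was normalised to DMSO and cell-free wells, then fitted as concentration-response curves.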
HT1080NT lethal = kills 2HG-producing HT-1080-NT fibrosarcoma cells | 360,000 compounds, 1.6% hits | Potency, µM (titrated, usually from 46.1 µM), inactives show top-dose activity, negative = less viability, hits mostly cytotoxic | HT-1080-NT fibrosarcoma viability, CellTiter-Glo ATP luminescence, 48 h;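 also: NT is the 2HG producing partner of a matched IDH1 knockdown line; 0% = DMSO-treated cells and -100% = media-only wells without cells; nearly all actives have a fitted effect of over 55% in size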
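HT-1080-NT fibrosarcoma cells (2HG-overproducing), 750 cells/well in RPMI with 5% FBS, dosed after 2 h and incubated 48 h at 37C. CellTiter-Glo luminescence normalized to DMSO and no-cell wells; concentration-response curves fitted and classed.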
TDP1 cell noCPT = qHTS for Inhibitors of human tyrosyl-DNA phosphodiesterase 1 (TDP1): qHTS in cells in absence of CPT. DT40 Tdp1-/- hTDP1 cells, no CPT, ATP luminescence, 48 h. Potency, µM (doses to about 46.2 µM), inactives show top-dose activity change, negative = growth inhibition, most hits filed as inhibitors. 420,000 compounds, 15% hits; also: nearly all actives have a fitted effect of over 55% in size
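Chicken DT40 Tdp1-/- cells stably complemented with human TDP1 were seeded at 400 cells/well with DMSO in place of 20 nM camptothecin. After compound pinning, cells grew at least 48 hr at 37 °C; viability read by CellTiter-Glo luminescence.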
KB-3-1 cytotox = kills parental KB-3-1 adenocarcinoma cells; KB-3-1 viability, CellTiter-Glo ATP luminescence, 72 h; Potency, µM (top dose mostly 46.1 µM), hits mostly cytotoxic; 400,000 compounds, 1.4% hits; AID 1347075; also: nearly all actives have a fitted effect of over 60% in size
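KB-3-1 cells, DMEM (no phenol red) + 10% FBS; compound by pin transfer, 72 h, 37 °C. Readout: CellTiter-Glo luminescence after 10 min. Data normalized, curve-fitted.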
DT40 TDP1 CPT = DT40-hTDP1 cell growth loss with CPT; chicken DT40 Tdp1-/-;hTDP1 cells + 20 nM CPT, ATP luminescence, 48 h; Potency, µM (series often up to 46.2 µM), inactives show at the top dose activity change, negative = growth inhibition, most hits filed as inhibitors; 420,000 compounds, 12% hits; AID 686979; also: nearly all actives have a fitted effect of over 55% in size
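Chicken DT40 Tdp1-/- cells complemented with human TDP1, 400 cells/well, exposed to compounds plus 20 nM camptothecin for at least 48 h at 37 C; viability read as ATP content by CellTiter-Glo luminescence.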
KB-V1 MDR tox = kills drug-selected multidrug resistant KB-V1 cells. KB-V1 MDR cells viability, CellTiter-Glo, 72 h. Potency, µM (doses to about 46.1 µM), hits mostly cytotoxic. 400,000 compounds, 3.4% hits. AID 1347076; also: nearly all actives have a fitted effect of over 60% in size
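KB-V1 cells (P-gp-expressing MDR subline of KB-3-1) in phenol-red-free DMEM with 10% FBS were exposed to library compounds over a concentration series for 72 h at 37 degrees C. Viability read by CellTiter-Glo luminescence; concentration-effect curves fitted after normalization.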
* = called active by the depositor. The list is not random: actives were taken first. Their share in the collection is about 19%. Calls follow the shape of the dose curve; as a rule, active = well fitted curve in the direction sought with a large enough effect; inconclusive = small, poorly fitted or top-dose-only effect, or another doubt; inactive = no such curve, though single readings can be large; an effect the other way counts as inactive or inconclusive. Unless noted, % is scaled to controls: 0 for no effect and ±100 for the full control effect; potency is read from the fitted curve at half-maximal effect.

Cc1[nH]c2ccc(-c3n[nH]c(=S)n3Cc3ccccc3)cc2c1C was read as HT1080 IDH1KD tx -27.2%, HT1080NT lethal inconclusive, TDP1 cell noCPT 16.4µM*, KB-3-1 cytotox inactive, DT40 TDP1 CPT 23.1µM* and KB-V1 MDR tox inactive.
Screening CCCCN(CC)C(=O)c1cc2c(=O)[nH]c3ccc(C)cc3c2s1 returned HT1080 IDH1KD tx 16.1%, HT1080NT lethal 16.5%, TDP1 cell noCPT inconclusive, KB-3-1 cytotox inactive, DT40 TDP1 CPT inconclusive and KB-V1 MDR tox inconclusive.
Screening CCOC(=O)C1=C(C)N(CCCC(=O)O)C(=O)NC1c1ccccc1OS(=O)(=O)c1ccc(C)cc1 (stereo not drawn) returned HT1080 IDH1KD tx -6.5%, HT1080NT lethal -5.1%, TDP1 cell noCPT 1.8%, KB-3-1 cytotox inactive, DT40 TDP1 CPT -22.6% and KB-V1 MDR tox inactive.
For O=C(c1cccc(S(=O)(=O)N2CCOCC2)c1)N(CCc1ccccc1)Cc1ccccc1 the results were HT1080 IDH1KD tx 1.1%, HT1080NT lethal -2.0%, TDP1 cell noCPT inconclusive, KB-3-1 cytotox inconclusive, DT40 TDP1 CPT inconclusive and KB-V1 MDR tox inactive.
`CC(=O)c1c(N2CCN(c3ccccc3)CC2)nc(=S)n(-c2ccccc2)c1C` gave HT1080 IDH1KD tx -17.1%, HT1080NT lethal 0.8%, TDP1 cell noCPT 20.6µM*, KB-3-1 cytotox inactive, DT40 TDP1 CPT 23.1µM* and KB-V1 MDR tox inactive.
`C/C(=N\Nc1ccc(S(=O)(=O)Nc2ccccc2)cc1[N+](=O)[O-])c1ccc(N2CCOCC2)cc1` gave HT1080 IDH1KD tx -0.8%, HT1080NT lethal 1.4%, TDP1 cell noCPT 2.59µM*, KB-3-1 cytotox inactive, DT40 TDP1 CPT 14.6µM* and KB-V1 MDR tox inactive.
Screening Cc1nc2c(OCc3ccc(F)cc3)cccn2c1N(C)C(=O)CCC1CCCC1 returned HT1080 IDH1KD tx inconclusive, HT1080NT lethal inconclusive, TDP1 cell noCPT 23.1µM*, KB-3-1 cytotox inactive, DT40 TDP1 CPT inconclusive and KB-V1 MDR tox inactive.
COc1ccc(CNC(=O)C2CCN(S(=O)(=O)c3ccc4c(c3)CC(C)N4C(C)=O)CC2)cc1 (stereo not drawn) was read as HT1080 IDH1KD tx -9.3%, HT1080NT lethal -17.1%, TDP1 cell noCPT -23.4%, KB-3-1 cytotox inactive, DT40 TDP1 CPT -11.4% and KB-V1 MDR tox inactive.
`Cc1ccc(-c2noc(-c3ccc(N4CCCCC4)c([N+](=O)[O-])c3)n2)cc1` gave TDP1 cell noCPT 20.6µM*, KB-3-1 cytotox inactive, DT40 TDP1 CPT inconclusive and KB-V1 MDR tox inactive.
CC(C)CCNC(=O)c1cnn2c(C(F)(F)F)cc(-c3ccco3)nc12 was read as HT1080 IDH1KD tx inconclusive, HT1080NT lethal 1.4%, TDP1 cell noCPT 31.6µM*, KB-3-1 cytotox inconclusive, DT40 TDP1 CPT 11.2µM* and KB-V1 MDR tox 11.2µM*.
`O=C(COc1ccc2c3c(c(=O)oc2c1)CCCC3)N1CCN(c2ccc(F)cc2)CC1` gave HT1080 IDH1KD tx 3.6%, HT1080NT lethal 12.9%, TDP1 cell noCPT inconclusive, KB-3-1 cytotox inactive, DT40 TDP1 CPT 23.1µM* and KB-V1 MDR tox inactive.
For CC(=O)Cc1nsc(NC(=O)c2ccc(-c3cccc(Cl)c3)o2)n1 the results were HT1080 IDH1KD tx inconclusive, HT1080NT lethal -22.8%, TDP1 cell noCPT 16.4µM*, KB-3-1 cytotox inconclusive, DT40 TDP1 CPT 16.4µM* and KB-V1 MDR tox inactive.
`O=C(Nc1cc(-c2nc3ccccc3o2)ccc1Cl)c1ccc(Br)o1` gave TDP1 cell noCPT -12.6% and DT40 TDP1 CPT -27.4%.
CCCN1CCC(=O)N([C@H](CSc2ccc(OC)cc2)c2ccccc2)CC1 was read as HT1080 IDH1KD tx 1.9%, HT1080NT lethal 1.5%, TDP1 cell noCPT 16.4µM*, KB-3-1 cytotox inactive, DT40 TDP1 CPT inconclusive and KB-V1 MDR tox inactive.
Screening CCN(c1ccc(NC(=O)CCc2nc3sc4c(c3c(=O)[nH]2)CCCC4)cc1)C(C)C returned HT1080 IDH1KD tx inconclusive, HT1080NT lethal -12.3%, TDP1 cell noCPT 23.1µM*, KB-3-1 cytotox inactive, DT40 TDP1 CPT 29.1µM* and KB-V1 MDR tox inactive.
For CC[C@H]1CCCCc2ccccc2[C@@H](C(=O)C[C@@H](O)CC(C)=O)OC1=O the results were HT1080 IDH1KD tx 4.5%, HT1080NT lethal 9.4%, TDP1 cell noCPT inconclusive, KB-3-1 cytotox inactive, DT40 TDP1 CPT 14.6µM* and KB-V1 MDR tox inactive.
Fc1ccc(NC(=S)N2CCOCC2)c(F)c1 was read as HT1080 IDH1KD tx 10.4%, HT1080NT lethal 3.6%, TDP1 cell noCPT 13.7%, KB-3-1 cytotox inactive, DT40 TDP1 CPT -0.4% and KB-V1 MDR tox inactive.
For CCOC(=O)c1cnc2ccc(OC)cc2c1NCCc1ccc(OC)c(OC)c1 the results were HT1080 IDH1KD tx 7.3%, HT1080NT lethal 2.7%, TDP1 cell noCPT 7.31µM*, KB-3-1 cytotox inactive, DT40 TDP1 CPT 6.51µM* and KB-V1 MDR tox inconclusive.
COc1ccc(C(=O)Nc2nc3n(n2)C(c2ccc(F)cc2)C=C(c2ccc(Cl)cc2)N3)cc1 (stereo not drawn) was read as TDP1 cell noCPT 7.31µM*, KB-3-1 cytotox inactive, DT40 TDP1 CPT 14.6µM* and KB-V1 MDR tox inactive.
COc1ccc(N(C)C(=O)c2oc(=O)c3ccccc3c2-c2ccc(C)cc2)c(OC)c1 was read as HT1080 IDH1KD tx inconclusive, HT1080NT lethal -17.5%, TDP1 cell noCPT 16.4µM*, KB-3-1 cytotox inactive, DT40 TDP1 CPT 20.6µM* and KB-V1 MDR tox inconclusive.
`S=C(NCCc1ccccc1)NCCc1ccccc1` gave HT1080 IDH1KD tx -0.7%, HT1080NT lethal -11.0%, TDP1 cell noCPT inconclusive, KB-3-1 cytotox inactive, DT40 TDP1 CPT inconclusive and KB-V1 MDR tox inconclusive.
`CCCC[C@H]1COCCS(=O)(=O)N1Cc1cccc([N+](=O)[O-])c1` gave HT1080 IDH1KD tx 1.3%, HT1080NT lethal 2.9%, TDP1 cell noCPT -10.8%, KB-3-1 cytotox inactive, DT40 TDP1 CPT -14.1% and KB-V1 MDR tox inconclusive.
For CCCC(=O)NC(c1ccc(OC)cc1)c1c(O)ccc2ccccc12 (stereo not drawn) the results were HT1080 IDH1KD tx inconclusive, HT1080NT lethal inconclusive, TDP1 cell noCPT 23.1µM*, KB-3-1 cytotox inconclusive, DT40 TDP1 CPT inconclusive and KB-V1 MDR tox inconclusive.
For COc1cccc(C2=NN(C(=O)c3cccs3)C(O)(C(F)(F)F)C2)c1 (stereo not drawn) the results were HT1080 IDH1KD tx inconclusive, HT1080NT lethal inconclusive, TDP1 cell noCPT 18.4µM*, KB-3-1 cytotox inactive, DT40 TDP1 CPT inconclusive and KB-V1 MDR tox inconclusive.
O=C(N[C@H](CO)Cc1ccccc1)[C@H]1O[C@@H](n2ccc(=O)[nH]c2=O)[C@H](O)[C@@H]1O was read as HT1080 IDH1KD tx 2.7%, HT1080NT lethal 23.0%, TDP1 cell noCPT 0.6%, KB-3-1 cytotox inactive, DT40 TDP1 CPT -4.6% and KB-V1 MDR tox inactive.

Screens deposited in PubChem BioAssay by National Center for Advancing Translational Sciences (NCATS).
